# High-throughput results deposited in PubChem by several laboratories.
# ROMK mod: modulators of human ROMK potassium channel | 130,000 compounds, 2% hits | AID 1918 | B-score at 10 µM | P48048 | Tet-inducible ROMK, thallium flux fluorescence; actives lie on both sides;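 active means signal ratio slope over the read window, or its plate-corrected B-score, at least 3 SD from the plate mean, either direction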;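 further: B-score of the F/F0 ratio slope over 7 to 12 s after thallium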
# PERK inhibitor: blocks human PERK kinase; Q9NZJ5; CHO PERK-DD fusion, SEAP luminescence translation reporter; inhibition, % at 5.6 µM; 220,000 compounds, 0.17% hits; AID 1416;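 active means inhibition above the mean inhibition of all tested compounds plus 3 SD, set separately per screening campaign, cut at about 2.9% in these data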;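 further: PERK kinase domain activated by AP20187 dimerizer at 100 nM; 0% = DMSO with dimerizer and 100% = rapamycin at 8.4 µM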
# Target sequence (Q9NZJ5 whole entry, looked up, the tested form may be a part): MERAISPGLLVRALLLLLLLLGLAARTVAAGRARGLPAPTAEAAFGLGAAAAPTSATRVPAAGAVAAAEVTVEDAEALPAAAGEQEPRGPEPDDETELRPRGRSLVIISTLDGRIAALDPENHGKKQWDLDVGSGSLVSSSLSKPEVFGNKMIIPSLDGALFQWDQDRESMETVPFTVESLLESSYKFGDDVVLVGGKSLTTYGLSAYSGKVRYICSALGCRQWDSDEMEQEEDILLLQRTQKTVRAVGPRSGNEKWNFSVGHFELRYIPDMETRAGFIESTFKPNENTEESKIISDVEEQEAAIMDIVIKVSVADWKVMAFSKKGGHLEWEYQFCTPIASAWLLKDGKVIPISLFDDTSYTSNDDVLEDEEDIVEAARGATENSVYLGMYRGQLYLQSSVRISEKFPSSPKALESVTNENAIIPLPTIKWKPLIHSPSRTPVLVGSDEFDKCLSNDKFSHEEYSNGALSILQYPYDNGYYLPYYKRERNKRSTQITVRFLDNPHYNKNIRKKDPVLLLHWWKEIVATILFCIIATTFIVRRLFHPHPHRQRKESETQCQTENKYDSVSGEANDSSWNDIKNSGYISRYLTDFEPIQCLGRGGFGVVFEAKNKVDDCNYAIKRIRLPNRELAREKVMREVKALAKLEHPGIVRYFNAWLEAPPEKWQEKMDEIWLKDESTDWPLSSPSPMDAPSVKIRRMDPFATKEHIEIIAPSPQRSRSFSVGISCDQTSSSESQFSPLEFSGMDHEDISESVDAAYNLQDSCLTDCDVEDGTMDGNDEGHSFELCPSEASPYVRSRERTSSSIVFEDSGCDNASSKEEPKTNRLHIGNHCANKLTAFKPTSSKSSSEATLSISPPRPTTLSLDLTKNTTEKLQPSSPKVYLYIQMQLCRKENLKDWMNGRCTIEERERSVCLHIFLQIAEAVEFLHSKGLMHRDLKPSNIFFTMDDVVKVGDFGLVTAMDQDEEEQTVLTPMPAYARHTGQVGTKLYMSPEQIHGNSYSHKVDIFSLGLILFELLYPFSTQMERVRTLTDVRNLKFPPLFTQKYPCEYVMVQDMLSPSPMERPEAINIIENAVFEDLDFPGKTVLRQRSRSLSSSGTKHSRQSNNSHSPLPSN
# Arbovirus inh: antivirals against arbovirus infection. arbovirus infection cell-based antiviral screen. 200,000 compounds, 0.37% hits. AID 1251. inhibition, % at 10 µM; in the data active means inhibition above about 30%
# WT yeast gro inh: growth inhibition of WT yeast, mitochondrial fusion screen; mitochondrial fusion phenotypic screen, WT strain; inhibition, % at 10 µM; 190,000 compounds, 2.1% hits; in the data active means inhibition above about 58%; tested in S. cerevisiae
# * = called active by the depositor; . = no result given. An excerpt weighted towards active compounds, which were near 3.3% of everything screened.
SMILES,ROMK mod,PERK inhibitor,Arbovirus inh,WT yeast gro inh
Cc1ccc(NC(=O)COc2ccc(Br)cc2CO)cc1,.,-2,36*,-8
Cc1ccc(OCCCSc2ncccn2)cc1C,.,0,-3,-10
Nc1nnn(CC(=O)N/N=C/c2ccc(Cl)cc2Cl)n1,0.17,2,.,.
CCNc1nc(SCCOc2ccc(Cl)cc2Cl)nc(N(C)C)n1,-0.039,2,30*,64*
CCCCOc1c(Br)cc(/C=C2\N=C(C)OC2=O)cc1OCC,.,1,1,3
C/C(=N\NC(=S)Nc1c(C)cccc1C)c1cc2ccccc2o1,-0.014,-2,1,49
COc1ccccc1NC(=S)N(Cc1ccc(C)cc1)Cc1cccnc1,1.5,1,12,74*
CC(OC(=O)c1ccccc1Nc1ccc(SC(F)F)cc1)C(N)=O (centres undefined),-0.12,0,-35,81*
CSCc1cc(N2CCOCC2)nc(SCc2ccc(Cl)c(Cl)c2)n1,.,0,11,62*
CCOc1cc(CNC(C)(C)CO)cc(Br)c1OCc1ccc(Cl)cc1Cl,.,-1,-33,88*
Fc1ccc(CNC(=S)Nc2cccc(C(F)(F)F)c2)cc1,0.37,0,-20,58*
CC(C)(C)[C@H]1C=C(C(=O)N2CCN(Cc3ccccc3)CC2)O[C@@H](OCc2ccc(CO)cc2)C1,.,1,-9,72*
O=C(CCCCCN1C(=O)c2ccccc2C1=O)Nc1ccc(S(=O)(=O)N2CCCCC2)cc1,-0.05,-1,10,68*
CN(C)CCNC(=O)/C(=C/c1ccc(-c2ccc(Cl)cc2Cl)o1)NC(=O)c1ccccc1,.,-1,-35,53
N#Cc1c2n(c3c(=S)nc[nH]c13)CCCCC2,.,0,31*,14
Cc1ccccc1NC(=O)CN1C(=O)COc2ccc(Cl)cc21,.,-1,1,8
O=C(O)c1ncc(Cl)c(Cl)c1Cl,.,2,.,.
COc1cccc(CC(=O)Nc2ccc3nc(C)sc3c2)c1,-0.63,0,-2,64*
COCCNC(=O)/C(C#N)=C/c1ccc(OCc2ccc(F)cc2)cc1,-0.8,0,6,-2
CC1=NN(c2nc(-c3ccc(Cl)cc3)cs2)C(=O)C1,0.17,-1,42*,-29
CCn1c(=O)c(=O)[nH]c2cc(C(=O)NC3CC3)ccc21,0.78,0,-5,5
CCNC(=S)N(CCc1c(C)[nH]c2ccc(C)cc12)Cc1cccs1,-0.057,0,-20,71*
CCOc1cc(CN2CCN(C(=O)c3ccco3)CC2)ccc1OC,-0.48,-1,4,5
COc1ccccc1C(=O)NC(CCSC)C(=O)NC1CCCCCC1 (centres undefined),-0.42,0,-5,-2
Cc1ccc(COn2c(-c3ccc(Cl)cc3Cl)nc3ncccc32)cc1,-0.065,-2,-30,71*
SMILES,ROMK mod,PERK inhibitor,Arbovirus inh,WT yeast gro inh
c1ccc(Nc2scc(-c3ccccc3)[n+]2Cc2ccco2)cc1,-1.1,0,4,67*
COc1ccc(/C=C2\CCCC3C2=NC(=S)NC3c2ccc(OC)cc2)cc1 (centres undefined),-0.37,0,-13,72*
Cc1nc2c(c3c1[nH]c1ccccc13)C(O)CC(C)(C)C2 (centres undefined),-0.67,0,54*,-4
Nc1nc(CSc2nnnn2-c2ccccc2)nc(N2CCCc3ccccc32)n1,-1.3,-1,-2,60*
O=C(C1=C[C@H](C2CCCCC2)C[C@H](OCc2ccc(CO)cc2)O1)N1CCOCC1,.,0,5,6
COc1ccc(-n2c(SC3CCOC3=O)nc3ccccc3c2=O)cc1Cl (centres undefined),-0.17,0,14,4
O=C(NC(=S)N1CCCCCC1)c1ccc(Cl)cc1Cl,7.1*,-1,0,46
COc1cc(OC)nc(Oc2ccccc2C(=O)Oc2ccc(F)cc2Cl)n1,.,2,17,69*
CC(C)(C)NC(=O)C12CC3CC(CC(Cl)(C3)C1)C2,.,1,3,1
COc1cccc(-c2cc3nc(-c4ccccc4)cc(N4CCCC(O)C4)n3n2)c1 (centres undefined),-0.21,-1,-32,69*
CCOC(=O)CCc1nc2ccccc2[nH]1,0.63,0,2,-11
Cc1cc(/C=N/n2cnnc2)c(C)n1-c1ccc(OCc2ccc(F)cc2)cc1,.,-1,-18,62*
CCn1c(SCC(=O)N2CCCc3ccccc32)nc2cccnc21,3.1*,-1,1,-2
O=c1cc(-c2ccccc2F)oc2ccccc12,0.083,0,-5,2
CN(C)CCNC(=O)COc1ccc(C23CC4CC(CC(C4)C2)C3)cc1,-0.14,0,-28,96*
CC1CC(N(C(=O)c2ccccc2Cl)c2ccccc2)c2ccccc2N1 (centres undefined),.,1,-1,67*
Cc1ccc(-c2nc3cc(Br)cnc3nc2-c2ccc(C)cc2)cc1,0.72,1,-28,77*
C(=N/Nc1nc(-c2ccccc2)cc(-c2ccccc2)n1)/c1cccnc1,.,-1,3,68*
CCOc1ccc2nc(NC(=O)c3ccoc3C)sc2c1,.,-1,-18,79*
Cc1ccc(S(=O)(=O)NCCCN2CCOCC2)c(C)c1,0.96,1,-4,1
Cc1ccc(N2C(S)=C(C#N)C(=O)NC2c2cccs2)cc1 (centres undefined),-0.37,1,-9,-8
CCSc1nnc(NC(=O)C(C)(C(F)(F)F)C(F)(F)F)s1,-3,0,11,0
CN(CCCNC(=O)CCCOc1cc(=O)n(C)c2ccccc12)Cc1ccccc1,-0.033,1,-17,8
CN(CC(=O)Nc1ccc(Cl)c(Cl)c1)C(=O)C12CC3CC(CC(C3)C1)C2,-0.6,0,-16,76*
O=C1CC(SCc2nc3ccccc3[nH]2)C(=O)N1c1cccc(F)c1 (centres undefined),.,-1,-8,76*
SMILES,ROMK mod,PERK inhibitor,Arbovirus inh,WT yeast gro inh
Cc1coc2c1C(=O)C(=O)c1c-2ccc2c1CCCC2(C)C,.,1,0,73*
O=c1c2c3c(sc2nc(NCCO)n1CCc1ccccc1)CCCCC3,.,0,-18,70*
COC(=O)C1=C(C)NC2=C(C(=O)CC(C)(C)C2)C1c1cn(Cc2ccc(Br)cc2)nc1-c1ccccc1 (centres undefined),.,-1,-23,70*
Cc1cc(C)n(CCc2nc(-c3ccc(C(C)(C)C)cc3)cs2)n1,.,0,-12,75*
Cc1ccc(C(=O)OCC(=O)Nc2ccc(N(C)C)cc2)cc1NC(=O)c1ccco1,0.5,0,1,-4
Cc1ccc(S(=O)(=O)N(C)C)cc1NC(=O)COC(=O)c1sc2cc(Cl)ccc2c1Cl,.,1,.,.
CCN(CC)S(=O)(=O)c1cc(C(=O)O)ccc1OC,.,0,.,.
c1ccc(CSc2nnc3c4ccccc4c4ccccc4c3n2)cc1,.,1,.,.
